Compound activity: PubChem BioAssay, several laboratories
SENP8 block-1: human SENP8 protease inhibitors, primary screen, biochemical, fluorescence, Nedd8 protein substrate, uHTS | Sentrin-specific protease 8 (Homo sapiens), Q96LD8 | recombinant SENP8 | inhibition, % at 20 µM | actives 0.64% (n = 360,000) | AID 602440, 2012; in the data active = inhibition mostly above about 40%, no sharp cut-off; inactive = mostly below about 27%
Target sequence (Q96LD8 whole entry, looked up): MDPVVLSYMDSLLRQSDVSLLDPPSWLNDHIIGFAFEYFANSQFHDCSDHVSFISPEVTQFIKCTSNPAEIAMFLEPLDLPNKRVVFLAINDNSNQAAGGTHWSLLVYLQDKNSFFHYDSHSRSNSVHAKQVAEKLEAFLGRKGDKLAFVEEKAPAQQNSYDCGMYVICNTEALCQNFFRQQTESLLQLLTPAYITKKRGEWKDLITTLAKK
HSP90 inh: HSP90 inhibitors, primary screen, cell lysate, luminescence. Heat shock protein HSP 90 (rabbit reticulocyte lysate; luciferase refolding). Rabbit reticulocyte lysate, luciferase refolding luminescence, 3 h. inhibition, % at 5.6 µM. actives 0.91% (n = 290,000). AID 1789, 2009;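 active = inhibition above the screen-wide mean plus 3 SD, computed separately per campaign, cut at about 16% in these data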;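 also: 0% = DMSO wells and 100% = 60 µM geldanamycin wells; inhibitors lower the luminescence because luciferase stays unfolded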
SENP7 inh: SENP7 protease inhibitors, primary screen, biochemical, luminescence, uHTS. actives 1.5% (n = 330,000). AID 434973, 2010. inhibition, % at 5 µM. recombinant SENP7, Z-RLRGG-aminoluciferin luminescence, 40 min. Sentrin-specific protease 7 (Homo sapiens), Q9BQF6;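 active = inhibition above about 50% at the single test dose, limit read from the data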;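 also: plate controls were DMSO with enzyme for no effect and no enzyme buffer wells for full effect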
SENP8 block-2: SENP8 protease inhibitors, primary screen, biochemical, luminescence. Sentrin-specific protease 8 (Homo sapiens), Q96LD8. purified SENP8, Z-RLRGG-aminoluciferin cleavage. inhibition, % at 10 µM. actives 1.2% (n = 330,000). AID 2540, 2010; in the data active = inhibition above about 50%
SENP6 block: SENP6 protease inhibitors, primary screen, biochemical, luminescence, uHTS; Recombinant SENP6 catalytic domain, aminoluciferin luminescence; inhibition, % at 10 µM; actives 1.8% (n = 330,000); AID 2599, 2010;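 active = inhibition above about 50% at the single tested dose, limit read from the data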;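 also: plate controls were DMSO wells with enzyme for no effect and DMSO wells lacking enzyme for full effect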
SENP8 confirm: SENP8 protease inhibitors, retest, confirmation, biochemical, luminescence, single concentration; shares compounds with SENP7 inh; Recombinant SENP8, Z-RLRGG-aminoluciferin luminescence, 60 min; inhibition, % at 12.5 µM; actives 40% (n = 6,200); AID 488912, 2010;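 active = mean inhibition across replicates above about 50%, limit read from the data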
SENP6 conf: SENP6 protease inhibitors, confirmation, biochemical, luminescence, single concentration. actives 58% (n = 6,200). inhibition, % at 12.5 µM. recombinant SENP6, Z-RLRGG-aminoluciferin luminescence. shares compounds with SENP7 inh
SENP7 confirm: SENP7 protease inhibitors, retest, confirmation, biochemical, luminescence, single concentration; AID 488917, 2010; inhibition, % at 12.5 µM; actives 69% (n = 6,200); recombinant SENP7, Z-RLRGG-aminoluciferin luminescence, 40 min; shares compounds with SENP7 inh
Casp3 SENP sel: caspase-3 protease inhibitors, confirmation, selectivity assay for SENP inhibitor project, biochemical, single concentration | shares compounds with SENP7 inh | purified caspase-3, Z-DEVD-aminoluciferin luminescence, 60 min | inhibition, % at 12.5 µM | actives 60% (n = 6,200);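 active = mean inhibition above about 50%, limit read from the data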;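 also: plate controls were enzyme with DMSO for no effect and wells without caspase-3 for full effect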
Target sequence (P42574 28-227 limits assumed): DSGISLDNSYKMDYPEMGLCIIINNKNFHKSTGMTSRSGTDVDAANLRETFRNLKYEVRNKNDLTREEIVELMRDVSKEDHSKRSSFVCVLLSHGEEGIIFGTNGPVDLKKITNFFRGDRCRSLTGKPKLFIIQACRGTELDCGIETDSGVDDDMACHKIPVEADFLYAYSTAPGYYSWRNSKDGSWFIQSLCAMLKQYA
Luc interf: counter-screen for SENP inhibitors: luminescence interference; inhibition, % at 12.5 µM; actives 39% (n = 6,200); shares compounds with SENP7 inh; Pre-incubated SENP8/Z-RLRGG-aminoluciferin, luciferase luminescence interference; AID 488919;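 active = mean inhibition above about 50% when retested at one dose, limit read from the data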;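 also: plate controls were DMSO wells with completed reaction for no effect and substrate without enzyme for full effect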
Numbers without * were called inactive. Only some compounds are listed: those with a hit (about 2.8% of all), similar ones and a draw of the others.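 The calls were made as follows, unless noted: active = mean inhibition above about 50% in the one-dose retest (limit read from the data); inactive = the rest.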

O=C(CN1C(=O)c2ccccc2C1=O)N1CCOCC1 was read as SENP8 block-1 17.8, HSP90 inh -2.3, SENP7 inh -8.5, SENP8 block-2 -14.2 and SENP6 block -10.4.
For Oc1ccccc1C=Nc1cccc2ccccc12 the results were SENP8 block-1 -284.9, HSP90 inh 11.3, SENP7 inh 20.9, SENP8 block-2 41.0 and SENP6 block 49.5.
`CC1=NCC(C)c2ccccc21` (configuration not stated) gave SENP8 block-1 -1.1.
Nc1c2c(nc3sc4c(c13)CCCCC4)CCCCC2 was read as SENP8 block-1 1.5, HSP90 inh 3.7, SENP7 inh 73.9*, SENP8 block-2 57.2*, SENP6 block 72.9*, SENP8 confirm 25.1, SENP6 conf 22.7, SENP7 confirm 38.8, Casp3 SENP sel 18.7 and Luc interf 3.1.
`CC(C)N=C1NN=C(c2ccc(F)cc2)CS1` gave SENP8 block-1 4.3, HSP90 inh 3.1, SENP7 inh 78.8*, SENP8 block-2 73.2*, SENP6 block 65.0*, SENP8 confirm 84.3*, SENP6 conf 85.1*, SENP7 confirm 99.1*, Casp3 SENP sel 95.8* and Luc interf 89.0*.
Cc1c(C)n2c(SCC(=O)N3CCCCCC3)nnc2[nH]c1=O was read as SENP8 block-1 4.7, SENP7 inh -5.0, SENP8 block-2 -4.4 and SENP6 block 0.5.
`Oc1ccccc1/C=N/Nc1nccnc1Cl` gave SENP8 block-1 -11.5, HSP90 inh 8.2, SENP7 inh 93.3*, SENP8 block-2 82.8*, SENP6 block 79.7*, SENP8 confirm 91.0*, SENP6 conf 91.1*, SENP7 confirm 100.4*, Casp3 SENP sel 94.1* and Luc interf 92.6*.
`CCCN(Cc1cc(=O)[nH]c2ccccc12)C(=O)CC` gave SENP8 block-1 -28.6, HSP90 inh 7.4, SENP7 inh 3.8, SENP8 block-2 -7.0, SENP6 block 97.7*, SENP8 confirm 5.2, SENP6 conf 3.1, SENP7 confirm -5.5, Casp3 SENP sel -4.2 and Luc interf -10.0.
For COc1ccc(C(=O)NNC(=S)NC2CCCCC2)cc1OC the results were SENP8 block-1 7.9, HSP90 inh -4.2, SENP7 inh 5.7, SENP8 block-2 1.2 and SENP6 block -12.4.
`Cc1ccnc(NC(=O)Nc2ccc(F)cc2)c1` gave SENP8 block-1 19.9, HSP90 inh -1.0, SENP7 inh 41.6, SENP8 block-2 29.8, SENP6 block 70.6*, SENP8 confirm 16.9, SENP6 conf 30.9, SENP7 confirm 41.9, Casp3 SENP sel 21.8 and Luc interf 3.4.
`CN(C)CCCN(C(=O)c1ccc(Br)s1)c1nc2cc3c(cc2s1)OCCO3` gave SENP8 block-1 -15.2, SENP7 inh 2.2, SENP8 block-2 -7.6 and SENP6 block 0.5.
`COc1ccc2oc(=N)c(C(=O)Nc3ccccc3)cc2c1` gave SENP8 block-1 -203.3, HSP90 inh -1.6, SENP7 inh 71.9*, SENP8 block-2 44.8, SENP6 block 61.8*, SENP8 confirm 33.7, SENP6 conf 34.7, SENP7 confirm 69.3*, Casp3 SENP sel 56.6* and Luc interf 19.5.
